Read-outs that look alike come from different tables or passages of the source.
Columns and labels:
[1] = tested on: T1, DCAMKL2; details: concentration: 1 μM,replicates: in singlicate; n = 1
T1 construct: gene DCLK2

[2] = tested on: T2, DCAMKL3; details: concentration: 1 μM,replicates: in singlicate; n = 1
T2 construct: gene DCLK3

[3] = tested on: DDR1; details: concentration: 1 μM,replicates: in singlicate; n = 1
[4] = tested on: DDR2; details: concentration: 1 μM,replicates: in singlicate; n = 1
[5] = tested on: T3, DLK; details: concentration: 1 μM,replicates: in singlicate; n = 1
T3 construct: gene MAP3K12

[6] = tested on: T4, DMPK2; details: concentration: 1 μM,replicates: in singlicate; n = 1
T4 construct: gene CDC42BPG

[7] = tested on: DMPK; details: concentration: 1 μM,replicates: in singlicate; n = 1
[8] = tested on: T5, DRAK1; details: concentration: 1 μM,replicates: in singlicate; n = 1
T5 construct: gene STK17A

[9] = tested on: T6, DRAK2; details: concentration: 1 μM,replicates: in singlicate; n = 1
T6 construct: gene STK17B

[10] = tested on: DYRK1A; details: concentration: 1 μM,replicates: in singlicate; n = 1
[11] = tested on: DYRK1B; details: n = 1
[12] = tested on: DYRK2; details: concentration: 1 μM,replicates: in singlicate; n = 1
[13] = tested on: EGFR; details: concentration: 1 μM,replicates: in singlicate; n = 1
[14] = tested on: EIF2AK1; details: concentration: 1 μM,replicates: in singlicate; n = 1
[15] = tested on: EPHA1; details: concentration: 1 μM,replicates: in singlicate; n = 1
[16] = tested on: EPHA2; details: concentration: 1 μM,replicates: in singlicate; n = 1
[17] = tested on: EPHA3; details: concentration: 1 μM,replicates: in singlicate; n = 1
[18] = tested on: EPHA4; details: concentration: 1 μM,replicates: in singlicate; n = 1
[19] = tested on: EPHA5; details: concentration: 1 μM,replicates: in singlicate; n = 1
[20] = tested on: EPHA6; details: n = 1
[21] = concentration: 1 μM,replicates: in singlicate
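Also: KINOMEscan kinase panel screen.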

Question: What does the source list for Cl.Nc1n[nH]c2cc(-c3ccccn3)ccc12 [GSK2189892]?
Answer: %Inh [1]: 0%; %Inh [2]: 0%; %Inh [3]: 16%; %Inh [4]: 0%; %Inh [5]: 4%; %Inh [6]: 0%; %Inh [7]: 0%; %Inh [8]: 37%; %Inh [9]: 0%; %Inh [10]: 10%; %Inh [11, 21]: 10%; %Inh [12]: 22%; %Inh [13]: 38%; %Inh [14]: 0%; %Inh [15]: 7%; %Inh [16]: 23%; %Inh [17]: 0%; %Inh [18]: 1%; %Inh [19]: 0%; %Inh [20, 21]: 0%

Question: Which “%Inh” value [1] does the source give for C[C@@H](Oc1cc(-n2cnc3cc(-c4cnn(C)c4)ccc32)sc1C(N)=O)c1ccccc1Cl [GSK580432] here?
Answer: Its value is 10%.

Question: And the “%Inh” value [2]?
Answer: The value was 0%.

Question: What about the “%Inh” value [3] of the same compound?
Answer: The value was 42%.

Question: What about the “%Inh” value [4] of the same compound?
Answer: The value was 3%.

Question: What about the “%Inh” value [5] of the same compound?
Answer: Its value is 29%.

Question: What about the “%Inh” value [6] of the same compound?
Answer: The value was 1%.

Question: And the “%Inh” value [7]?
Answer: Its value is 45%.

Question: What about the “%Inh” value [8] of the same compound?
Answer: Its value is 6%.

Question: And the “%Inh” value [9]?
Answer: The value was 15%.

Question: What about the “%Inh” value [10] of the same compound?
Answer: The value was 18%.

Question: And the “%Inh” value [11, 21]?
Answer: The value was 0%.

Question: And the “%Inh” value [12]?
Answer: Its value is 21%.

Question: And the “%Inh” value [13]?
Answer: Its value is 28%.

Question: And the “%Inh” value [14]?
Answer: The value was 15%.

Question: And the “%Inh” value [15]?
Answer: The value was 19%.

Question: And the “%Inh” value [16]?
Answer: Its value is 29%.

Question: What about the “%Inh” value [17] of the same compound?
Answer: The value was 20%.

Question: What about the “%Inh” value [18] of the same compound?
Answer: The value was 7%.

Question: What about the “%Inh” value [19] of the same compound?
Answer: Its value is 0%.

Question: What about the “%Inh” value [20, 21] of the same compound?
Answer: The value was 28%.

Question: Cc1ccn2nc(-c3ccc(F)cc3)c(-c3ccncc3)c2c1.Cl [GW457859] was tested. Which “%Inh” value [1] did it give?
Answer: The value was 0%.

Question: And the “%Inh” value [2]?
Answer: The value was 0%.

Question: What about the “%Inh” value [3] of the same compound?
Answer: Its value is 75%.

Question: What about the “%Inh” value [4] of the same compound?
Answer: The value was 82%.

Question: And the “%Inh” value [5]?
Answer: The value was 44%.

Question: What about the “%Inh” value [6] of the same compound?
Answer: The value was 75%.

Question: What about the “%Inh” value [7] of the same compound?
Answer: Its value is 0%.

Question: What about the “%Inh” value [8] of the same compound?
Answer: The value was 2%.

Question: And the “%Inh” value [9]?
Answer: Its value is 0%.

Question: What about the “%Inh” value [10] of the same compound?
Answer: Its value is 0%.

Question: And the “%Inh” value [11, 21]?
Answer: The value was 10%.

Question: And the “%Inh” value [12]?
Answer: The value was 0%.

Question: And the “%Inh” value [13]?
Answer: The value was 49%.

Question: What about the “%Inh” value [14] of the same compound?
Answer: Its value is 8%.

Question: And the “%Inh” value [15]?
Answer: Its value is 2%.

Question: What about the “%Inh” value [16] of the same compound?
Answer: Its value is 83%.

Question: And the “%Inh” value [17]?
Answer: The value was 19%.

Question: What about the “%Inh” value [18] of the same compound?
Answer: The value was 0%.

Question: And the “%Inh” value [19]?
Answer: Its value is 0%.

Question: And the “%Inh” value [20, 21]?
Answer: The value was 4%.

Question: Which “%Inh” value [1] does the source give for CCn1c(-c2nonc2N)nc2cncc(CNC3CCNCC3)c21.Cl [SB-747651] here?
Answer: The value was 0%.

Question: And the “%Inh” value [2]?
Answer: Its value is 7%.

Question: And the “%Inh” value [3]?
Answer: Its value is 19%.

Question: And the “%Inh” value [4]?
Answer: The value was 25%.

Question: What about the “%Inh” value [5] of the same compound?
Answer: Its value is 23%.

Question: And the “%Inh” value [6]?
Answer: Its value is 0%.

Question: What about the “%Inh” value [7] of the same compound?
Answer: Its value is 27%.

Question: And the “%Inh” value [8]?
Answer: Its value is 6%.

Question: What about the “%Inh” value [9] of the same compound?
Answer: The value was 0%.

Question: What about the “%Inh” value [10] of the same compound?
Answer: Its value is 56%.

Question: What about the “%Inh” value [11, 21] of the same compound?
Answer: The value was 12%.

Question: And the “%Inh” value [12]?
Answer: The value was 25%.

Question: What about the “%Inh” value [13] of the same compound?
Answer: Its value is 35%.

Question: What about the “%Inh” value [14] of the same compound?
Answer: The value was 2%.

Question: What about the “%Inh” value [15] of the same compound?
Answer: The value was 6%.

Question: And the “%Inh” value [16]?
Answer: The value was 0%.

Question: And the “%Inh” value [17]?
Answer: Its value is 0%.

Question: What about the “%Inh” value [18] of the same compound?
Answer: Its value is 9%.

Question: What about the “%Inh” value [19] of the same compound?
Answer: The value was 0%.

Question: And the “%Inh” value [20, 21]?
Answer: Its value is 3%.

Question: For COc1cccc(OC)c1C(=O)Nc1cccc(-c2nn3ccccc3c2-c2ccnc(Nc3cccc(F)c3)n2)c1 [GSK361065], which “%Inh” value [1] is on record?
Answer: Its value is 0%.

Question: And the “%Inh” value [2]?
Answer: The value was 16%.

Question: What about the “%Inh” value [3] of the same compound?
Answer: Its value is 99.3%.

Question: What about the “%Inh” value [4] of the same compound?
Answer: Its value is 57%.

Question: What about the “%Inh” value [5] of the same compound?
Answer: Its value is 0%.

Question: What about the “%Inh” value [6] of the same compound?
Answer: Its value is 84%.

Question: And the “%Inh” value [7]?
Answer: The value was 2%.

Question: And the “%Inh” value [8]?
Answer: The value was 12%.

Question: What about the “%Inh” value [9] of the same compound?
Answer: The value was 12%.

Question: And the “%Inh” value [10]?
Answer: Its value is 0%.

Question: What about the “%Inh” value ([11]; 1 µM) of the same compound?
Answer: The value was 24%.

Question: And the “%Inh” value [12]?
Answer: Its value is 0%.

Question: What about the “%Inh” value [13] of the same compound?
Answer: Its value is 91.7%.

Question: And the “%Inh” value [14]?
Answer: The value was 0%.

Question: And the “%Inh” value [15]?
Answer: The value was 4%.

Question: And the “%Inh” value [16]?
Answer: The value was 11%.

Question: What about the “%Inh” value [17] of the same compound?
Answer: Its value is 0%.

Question: And the “%Inh” value [18]?
Answer: The value was 0%.

Question: And the “%Inh” value [19]?
Answer: Its value is 11%.

Question: And the “%Inh” value ([20]; 1 µM)?
Answer: The value was 11%.

From article PMC5540273 (PLoS ONE, 2017)
